Measured values published in PubChem BioAssay (NCATS).
Inconclusive results are not listed. Calls of active or inactive are those of the source. Calls come from the whole dose curve; as a rule, active = well fitted inhibition curve with a large enough effect; inconclusive = small, poorly fitted or top-dose-only effect; inactive = flat fitted curve, though single readings scatter.

System: CP203
Assay: qHTS profiling for inhibitors of Plasmodium falciparum proliferation (AID 504749); note: nearly all actives have a fitted effect of over 60% in size;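 for activity, negative = inhibition: 0% = DMSO vehicle and full inhibition = artemisinin control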
Details: P. falciparum in erythrocytes, SYBR Green DNA, 72 h; series mostly up to 12.8 µM; activity, negative = inhibition: at the top concentration
Summary of the method: (§1)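 P. falciparum-infected erythrocytes (0.3% parasitemia, 2.5% hematocrit final) were exposed to compounds for 72 h at 37 C in 5% CO2, then lysed with SYBR Green buffer overnight at room temperature; parasite DNA fluorescence was normalized to artemisinin and DMSO controls.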
Potency is the fitted concentration of half-maximal effect.

| Structure (SMILES) | activity, negative = inhibition | Potency |
| --- | --- | --- |
| CC1(C)S[C@H]2C(NC(=O)[C@@H](N)c3ccc(O)cc3)C(=O)N2[C@@H]1C(=O)O (stereo partly drawn) | 1.21% [at 28.7 µM] (inactive) | – |
| CN(C)CCc1c[nH]c2ccc(CC3COC(=O)N3)cc12 (stereo not drawn) | 0.285% [at 28.7 µM] (inactive) | – |
| C[C@@]12CCC(=O)C=C1C=CC1C2CC[C@]2(C)C1CC[C@@]21CCC(=O)O1 (stereo partly drawn) | -17.7% [at 28.7 µM] (inactive) | – |
| CC(C)Oc1ccc2c(=O)cc(-c3ccccc3)oc2c1 | -11.4% [at 28.7 µM] (inactive) | – |
| CC(=O)O[C@@]1(C(C)=O)CCC2C3CC(C)C4=CC(=O)CC[C@@]4(C)C3CC[C@]21C (stereo partly drawn) | -3.47% [at 28.7 µM] (inactive) | – |
| CCC(=O)O[C@@]1(C(=O)CCl)C(C)CC2C3CCC4=CC(=O)C=C[C@@]4(C)[C@]3(F)C(O)C[C@]21C (stereo partly drawn) | – | 13.5 µM (active) |
| CC(=O)[C@]1(O)CCC2C3C=C(Cl)C4=CC(=O)C5CC5[C@@]4(C)C3CC[C@]21C (stereo partly drawn) | -2.45% [at 28.7 µM] (inactive) | – |
| COC1OC(CO)C(OC2OC(C(=O)O)C(OC3OC(COS(=O)(=O)O)C(OC4OC(C(=O)O)C(OC5OC(CO)C(OC6OC(C(=O)O)C(OC7OC(COS(=O)(=O)O)C(OC8OC(C(=O)O)=C[C@H](O)C8OS(=O)(=O)O)C(O)C7NC(C)=O)[C@@H](O)C6O)C(O)C5NC(C)=O)[C@@H](O)C4O)C(O)C3NC(C)=O)[C@@H](O)C2O)C(O)C1NC(C)=O (stereo partly drawn) | 0.726% [at 28.7 µM] (inactive) | – |
| C[C@@]12C=CC(=O)C=C1CCC1C3CC(O)[C@@](O)(C(=O)CO)[C@]3(C)CC(O)[C@]12F (stereo partly drawn) | 4.18% [at 28.7 µM] (inactive) | – |
| CCC1OC(=O)C(C)[C@@H](O[C@H]2C[C@@](C)(OC)C(O)C(C)O2)C(C)[C@@H](O[C@@H]2OC(C)CC(N(C)C)C2O)[C@@](C)(O)CC(C)C(=O)[C@@H](C)C(O)[C@]1(C)O (stereo partly drawn) | -4.16% [at 28.7 µM] (inactive) | – |
| CC1C2CCC3C4CC=C5CC(N(C)C)CC[C@@]5(C)C4CC[C@@]32CN1C (stereo partly drawn) | 5.16% [at 28.7 µM] (inactive) | – |
| COC1CC(O[C@H]2/C(C)=C/CC3CC(C[C@]4(CCC(C)C(C5CCCCC5)O4)O3)OC(=O)[C@H]3C=C(C)/C(=N/O)C4OC/C(=C\C=C\[C@@H]2C)[C@@]43O)OC(C)C1O (stereo partly drawn) | -6.71% [at 28.7 µM] (inactive) | – |
| CCC(C)C(=O)OC1CC(O)C=C2C=CC(C)C(CCC(O)CC(O)CC(=O)O)C21 (stereo not drawn) | 7.43% [at 28.7 µM] (inactive) | – |
| OCC1OC(n2cnc3c(=S)nc[nH]c32)C(O)C1O (stereo not drawn) | -11.8% [at 28.7 µM] (inactive) | – |

System: CP211
Assay: as above
Details: P. falciparum in erythrocytes, SYBR Green DNA, 72 h; series mostly up to 12.8 µM; activity, negative = inhibition: at the top concentration
Summary of the method: as §1

| Structure (SMILES) | activity, negative = inhibition | Potency |
| --- | --- | --- |
| CC1(C)S[C@H]2C(NC(=O)[C@@H](N)c3ccc(O)cc3)C(=O)N2[C@@H]1C(=O)O (stereo partly drawn) | 1.59% [at 28.7 µM] (inactive) | – |
| CN(C)CCc1c[nH]c2ccc(CC3COC(=O)N3)cc12 (stereo not drawn) | 0.866% [at 28.7 µM] (inactive) | – |
| C[C@@]12CCC(=O)C=C1C=CC1C2CC[C@]2(C)C1CC[C@@]21CCC(=O)O1 (stereo partly drawn) | 6.6% [at 28.7 µM] (inactive) | – |
| CC(C)Oc1ccc2c(=O)cc(-c3ccccc3)oc2c1 | -15.5% [at 28.7 µM] (inactive) | – |
| CC(=O)O[C@@]1(C(C)=O)CCC2C3CC(C)C4=CC(=O)CC[C@@]4(C)C3CC[C@]21C (stereo partly drawn) | 0.865% [at 28.7 µM] (inactive) | – |
| N[C@@H]1C(O)OC(CO)C(O)C1O (stereo partly drawn) | -5.92% [at 28.7 µM] (inactive) | – |
| CC(=O)OCC(=O)[C@@]12OC3(CCCC3)OC1CC1C3CCC4=CC(=O)C=C[C@@]4(C)[C@]3(F)C(O)C[C@]12C (stereo partly drawn) | -9.64% [at 28.7 µM] (inactive) | – |
| C=Cc1c(C)/c2[n-]/c1=C\c1[n-]c(c(CC)c1C)/C=c1\[n-]c3c(c1C)C(=O)C(C(=O)[O-])C=3c1[n-]c(c(C)c1CCC(=O)[O-])\C=2.[Cu].[Na+].[Na+] (stereo not drawn) | -15.4% [at 28.7 µM] (inactive) | – |
| CC(=O)[C@]1(O)CCC2C3C=C(Cl)C4=CC(=O)C5CC5[C@@]4(C)C3CC[C@]21C (stereo partly drawn) | -0.304% [at 28.7 µM] (inactive) | – |
| CO[C@]12C(COC(N)=O)C3=C(C(=O)C(C)=C(N)C3=O)N1CC1NC12 (stereo partly drawn) | – | 19 µM (active) |
| COC1OC(CO)C(OC2OC(C(=O)O)C(OC3OC(COS(=O)(=O)O)C(OC4OC(C(=O)O)C(OC5OC(CO)C(OC6OC(C(=O)O)C(OC7OC(COS(=O)(=O)O)C(OC8OC(C(=O)O)=C[C@H](O)C8OS(=O)(=O)O)C(O)C7NC(C)=O)[C@@H](O)C6O)C(O)C5NC(C)=O)[C@@H](O)C4O)C(O)C3NC(C)=O)[C@@H](O)C2O)C(O)C1NC(C)=O (stereo partly drawn) | 4.11% [at 28.7 µM] (inactive) | – |
| C[C@@]12C=CC(=O)C=C1CCC1C3CC(O)[C@@](O)(C(=O)CO)[C@]3(C)CC(O)[C@]12F (stereo partly drawn) | 4.74% [at 28.7 µM] (inactive) | – |
| CCC1OC(=O)C(C)[C@@H](O[C@H]2C[C@@](C)(OC)C(O)C(C)O2)C(C)[C@@H](O[C@@H]2OC(C)CC(N(C)C)C2O)[C@@](C)(O)CC(C)C(=O)[C@@H](C)C(O)[C@]1(C)O (stereo partly drawn) | -5.18% [at 28.7 µM] (inactive) | – |
| CC1C2CCC3C4CC=C5CC(N(C)C)CC[C@@]5(C)C4CC[C@@]32CN1C (stereo partly drawn) | 11.1% [at 28.7 µM] (inactive) | – |
| COC1CC(O[C@H]2/C(C)=C/CC3CC(C[C@]4(CCC(C)C(C5CCCCC5)O4)O3)OC(=O)[C@H]3C=C(C)/C(=N/O)C4OC/C(=C\C=C\[C@@H]2C)[C@@]43O)OC(C)C1O (stereo partly drawn) | -4.56% [at 28.7 µM] (inactive) | – |
| CCC(C)C(=O)OC1CC(O)C=C2C=CC(C)C(CCC(O)CC(O)CC(=O)O)C21 (stereo not drawn) | -14% [at 28.7 µM] (inactive) | – |
| OCC1OC(n2cnc3c(=S)nc[nH]c32)C(O)C1O (stereo not drawn) | -2.55% [at 28.7 µM] (inactive) | – |

System: CP215
Assay: as above
Details: P. falciparum in erythrocytes, SYBR Green DNA, 72 h; series mostly up to 12.8 µM; activity, negative = inhibition: at the top concentration
Summary of the method: as §1

| Structure (SMILES) | activity, negative = inhibition |
| --- | --- |
| CC1(C)S[C@H]2C(NC(=O)[C@@H](N)c3ccc(O)cc3)C(=O)N2[C@@H]1C(=O)O (stereo partly drawn) | 6.56% [at 28.7 µM] (inactive) |
| CN(C)CCc1c[nH]c2ccc(CC3COC(=O)N3)cc12 (stereo not drawn) | 1.91% [at 28.7 µM] (inactive) |
| C[C@@]12CCC(=O)C=C1C=CC1C2CC[C@]2(C)C1CC[C@@]21CCC(=O)O1 (stereo partly drawn) | -10.4% [at 28.7 µM] (inactive) |
| CC(C)Oc1ccc2c(=O)cc(-c3ccccc3)oc2c1 | -15.1% [at 28.7 µM] (inactive) |
| CC(=O)O[C@@]1(C(C)=O)CCC2C3CC(C)C4=CC(=O)CC[C@@]4(C)C3CC[C@]21C (stereo partly drawn) | 1.22% [at 28.7 µM] (inactive) |
| CC(=O)[C@]1(O)CCC2C3C=C(Cl)C4=CC(=O)C5CC5[C@@]4(C)C3CC[C@]21C (stereo partly drawn) | -3.67% [at 28.7 µM] (inactive) |
| C[C@@]12C=CC(=O)C=C1CCC1C3CC(O)[C@@](O)(C(=O)CO)[C@]3(C)CC(O)[C@]12F (stereo partly drawn) | 5.35% [at 28.7 µM] (inactive) |
| CCC1OC(=O)C(C)[C@@H](O[C@H]2C[C@@](C)(OC)C(O)C(C)O2)C(C)[C@@H](O[C@@H]2OC(C)CC(N(C)C)C2O)[C@@](C)(O)CC(C)C(=O)[C@@H](C)C(O)[C@]1(C)O (stereo partly drawn) | -4.33% [at 28.7 µM] (inactive) |
| CC1C2CCC3C4CC=C5CC(N(C)C)CC[C@@]5(C)C4CC[C@@]32CN1C (stereo partly drawn) | 4.67% [at 28.7 µM] (inactive) |
| COC1CC(O[C@H]2/C(C)=C/CC3CC(C[C@]4(CCC(C)C(C5CCCCC5)O4)O3)OC(=O)[C@H]3C=C(C)/C(=N/O)C4OC/C(=C\C=C\[C@@H]2C)[C@@]43O)OC(C)C1O (stereo partly drawn) | -7.07% [at 28.7 µM] (inactive) |
| CCC(C)C(=O)OC1CC(O)C=C2C=CC(C)C(CCC(O)CC(O)CC(=O)O)C21 (stereo not drawn) | -15.3% [at 28.7 µM] (inactive) |
| OCC1OC(n2cnc3c(=S)nc[nH]c32)C(O)C1O (stereo not drawn) | 0.804% [at 28.7 µM] (inactive) |
